{"source": "PubChem BioAssay (Tox21)", "note": "Results filed as inconclusive are left out. Entries that show only a call come without a potency. Active and inactive are the calls of the source. Calls come from the whole dose curve; as a rule, active = well fitted cell-killing curve with a large enough effect in the repeat runs; inconclusive = weak or mixed curves, or effect the other way; inactive = flat fitted curve, though single readings scatter.", "data": [{"experiment": "qHTS assay to identify small molecule agonists of the constitutive androstane receptor (CAR) signaling pathway - cell viability counter screen (AID 1224836); note: nearly all actives have a fitted effect of over 45% in size", "conditions": "HepG2-CYP2B6-hCAR viability, CellTiter-Fluor, 23 h, PK11195 added to every well; series mostly up to 92.4 µM", "method_in_brief": "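Cells were seeded and incubated 4 hrs. Compounds were added across 15 concentrations together with PK11195 at 0.75 uM final. Plates were incubated 23 hrs at 37 C. CellTiter-Fluor was added and fluorescence measured.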", "values": [{"compound": "COP(=S)(OC)SCN1C(=O)c2ccccc2C1=O", "Potency": "inactive"}, {"compound": "Oc1ccc(Cl)cc1", "Potency": "inactive"}, {"compound": "Cc1ccccc1N", "Potency": "inactive"}, {"compound": "C=C(C)C(=O)OCC(CC)CCCC", "note": "(stereo unspecified)", "Potency": "inactive"}, {"compound": "COP(=S)(OC)Oc1ccc(SC)c(C)c1", "Potency": "inactive"}, {"compound": "Cc1cccc(N)c1", "Potency": "inactive"}, {"compound": "CCOP(=S)(OCC)Oc1cc(C)nc(C(C)C)n1", "Potency": "inactive"}, {"compound": "Sc1ccccc1", "Potency": "inactive"}, {"compound": "Nc1ccc([As](=O)(O)O)cc1", "Potency": "inactive"}, {"compound": "c1ccc2c(c1)CCCC2", "Potency": "inactive"}, {"compound": "O=C(O)C(Br)Br", "Potency": "inactive"}, {"compound": "C=CC(=O)OCC(CC)CCCC", "note": "(stereo unspecified)", "Potency": "inactive"}, {"compound": "CC12CC1(C)C(=O)N(c1cc(Cl)cc(Cl)c1)C2=O", "note": "(stereo unspecified)", "Potency": "inactive"}, {"compound": "Nc1cccc(Cl)c1", "Potency": "inactive"}, {"compound": "Cc1cccc(C)c1N", "Potency": "inactive"}, {"compound": "NNc1ccccc1", "Potency": "inactive"}, {"compound": "CCCOC(=O)c1ccccc1C(=O)OCCC", "Potency": "inactive"}, {"compound": "OCc1ccco1", "Potency": "inactive"}, {"compound": "O=C(O)CCCc1ccc(N(CCCl)CCCl)cc1", "Potency": "inactive"}, {"compound": "CC(=O)C1CCOC1=O", "note": "(stereo unspecified)", "Potency": "inactive"}, {"compound": "CC(=O)/C=C/c1ccccc1", "Potency": "inactive"}, {"compound": "CC(C)CCCCCCOC(=O)c1ccccc1C(=O)OCCCCCCC(C)C", "Potency": "inactive"}, {"compound": "O=C(O)C1C(C(=O)O)C2(Cl)C(Cl)=C(Cl)C1(Cl)C2(Cl)Cl", "note": "(stereo unspecified)", "Potency": "inactive"}, {"compound": "CC(C)(C)C(=O)CCl", "Potency": "inactive"}, {"compound": "C[C@]12CC[C@H](O)CC1=CC[C@@H]1[C@@H]2CC[C@]2(C)C(=O)CC[C@@H]12", "Potency": "inactive"}, {"compound": "O=C(O)COc1ccccc1", "Potency": "inactive"}, {"compound": "O=[N+]([O-])c1cc([As](=O)(O)O)ccc1O", "Potency": "inactive"}, {"compound": "O=C(O)c1cc(Oc2ccc(C(F)(F)F)cc2Cl)ccc1[N+](=O)[O-]", "Potency": "inactive"}, {"compound": "CCNc1nc(Cl)nc(NC(C)C)n1", "Potency": "inactive"}, {"compound": "O=S(=O)(O)OOS(=O)(=O)O", "Potency": "inactive"}, {"compound": "O=[N+]([O-])c1ccc(Cl)cc1", "Potency": "inactive"}]}]}
